The panel holds about 83,000 compounds, 20% with a hit somewhere; the sample as a whole holds those more often.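 The test compound was applied at a single concentration to cells in 96-well plates for 48 hours, and percent growth was recorded.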 Unmarked numbers belong to inactive results. Active and inactive are the calls of the source. How the source made its calls: active means growth percent below 10; inactive means the rest.

Our source for the growth values is PubChem BioAssay (NCI).

The test system of the experiment is HL-60(TB) leukemia. Kind of experiment: NCI-60 one-dose screen, 48 h (100 = growth as untreated, 0 = no growth, -100 = all killed). The note with it: 10 µM unless noted.
Take `CN(C)c1nc2c([nH]1)c(=O)n(C)c(=O)n2C`: the growth is 108%.
The same measure for `O=C(CCCCl)NNc1nccc(Nc2ccc(S(=O)(=O)Nc3ccncc3)cc2)n1`: 127%; for `Cc1ccc(S(=O)(=O)N/N=C\c2cc(Cl)ccc2O)cc1`: 91.7%.
Consider `O=C(c1ccccc1)C1OC1C(=O)c1ccccc1` (stereo unspecified), for which the growth was 22.8%.
Next, `c1ccc(CCNc2c3ccccc3nc3ccccc23)cc1`: 41.3%; `BrCCCc1n(Cc2ccc3ccccc3c2)c2ccccc2[n+]1Cc1ccc2ccccc2c1`: -54.9% (active).
The same measure for `Clc1cccc(Nc2ncnc3ccc(-c4cncc(-n5cnnn5)c4)cc23)c1`: 86.6%.
For `COc1ccc(CN2C(=O)/C(=C\c3cc(OC)c(OC)c(OC)c3)c3cc(OC)ccc32)cc1`, the growth was -27.2% (active).
The same measure for `COc1ccc(N/N=C/c2ccc3c(c2)Sc2ccccc2N3C)cc1`: 57.3%; for `CCCc1c(OC(=O)c2ccccc2)nc2[nH]c(=O)sc2c1C`: 98%; for `CC(C)C(C(=O)NCCN1CCOCC1)N1C(=O)/C(=C/c2ccc(Br)cc2)SC1=S` (stereo unspecified): 101%.
The same measure for `Fc1ccc(-c2cnc3nonc3n2)c(F)c1`: 7.84% (active).
Next, `COc1ccc(C2c3ccc4ccccc4c3Oc3ncnc(N)c32)cc1` (stereo unspecified): 89%; `Cc1c(-c2cnc3ccc(Cl)cc3c2C(=O)O)nnn1-c1ccc(Cl)cc1`: 96.2%; `CCc1ccc(OCc2ccccc2C(=O)Nc2ccc3nc(C)cc(N)c3c2)cc1`: -75.9% (active).
In the case of `c1ccc(-c2oc(-c3ccccc3)c3ccccc23)cc1`, the growth was 109%.
The same measure for `COc1ccc(Br)c(C=O)c1`: -16.3% (active).
Next, `c1ccc2c(-c3nc(N4CCOCC4)c4c5c(sc4n3)CCCCCC5)cccc2c1`: 114%; `O=C(NC(=S)Nc1ccc(Cl)cc1)c1ccccc1`: 60.5%.
Turning to `O=C1Nc2ccccc2/C1=C/c1cccn1CCCCCn1c2ccccc2c(=O)c2ccccc21`, the growth was 47.6%.
Next, `CCCCCN(CCCCC)CC(O)c1cc(C)c2ccc3cc(C(C)C)ccc3c2c1` (stereo unspecified): -29.6% (active); `CN(C)[C@@H]1C(=O)C(C(N)=O)=C(O)[C@@]2(O)C(=O)C3=C(O)c4c(O)cc(CN5CCc6ccccc6C5)c(Cl)c4C[C@H]3C[C@@H]12`: -64.8% (active).
The same measure for `O=C1N(C[P+](c2ccccc2)(c2ccccc2)c2ccccc2)CCCN1C[P+](c1ccccc1)(c1ccccc1)c1ccccc1`: 62.9%; for `COc1ccc(CNCCN2C(=O)c3ccc4c5c(ccc(c35)C2=O)C(=O)N(CCNCc2ccc(OC)cc2)C4=O)cc1`: -63.4% (active).
Next, `CC1(C)OC(=O)C(=Cc2ccccc2Br)C(=O)O1`: 98.5%; `O=S(=O)(c1ccccc1)N1CCCc2ccccc21`: 103%.
